PMC4336329 (PLoS ONE, 2015)
The campaign covered roughly 310,000 compounds. About 2,200 (0.71%) showed an effect of 50% or more. The effect is printed as a negative number. The list comes from a sample in which strong results are over-represented; it also holds similar structures and randomly drawn compounds.

Target: human ether-à-go-go-related gene (hERG) potassium channel (human, UniProt Q12809)
Assay: primary screen, population patch clamp on CHO cells stably expressing hERG; higher = less effect of the substance

Chain of human ether-à-go-go-related gene (hERG) potassium channel (Q12809 whole entry, looked up): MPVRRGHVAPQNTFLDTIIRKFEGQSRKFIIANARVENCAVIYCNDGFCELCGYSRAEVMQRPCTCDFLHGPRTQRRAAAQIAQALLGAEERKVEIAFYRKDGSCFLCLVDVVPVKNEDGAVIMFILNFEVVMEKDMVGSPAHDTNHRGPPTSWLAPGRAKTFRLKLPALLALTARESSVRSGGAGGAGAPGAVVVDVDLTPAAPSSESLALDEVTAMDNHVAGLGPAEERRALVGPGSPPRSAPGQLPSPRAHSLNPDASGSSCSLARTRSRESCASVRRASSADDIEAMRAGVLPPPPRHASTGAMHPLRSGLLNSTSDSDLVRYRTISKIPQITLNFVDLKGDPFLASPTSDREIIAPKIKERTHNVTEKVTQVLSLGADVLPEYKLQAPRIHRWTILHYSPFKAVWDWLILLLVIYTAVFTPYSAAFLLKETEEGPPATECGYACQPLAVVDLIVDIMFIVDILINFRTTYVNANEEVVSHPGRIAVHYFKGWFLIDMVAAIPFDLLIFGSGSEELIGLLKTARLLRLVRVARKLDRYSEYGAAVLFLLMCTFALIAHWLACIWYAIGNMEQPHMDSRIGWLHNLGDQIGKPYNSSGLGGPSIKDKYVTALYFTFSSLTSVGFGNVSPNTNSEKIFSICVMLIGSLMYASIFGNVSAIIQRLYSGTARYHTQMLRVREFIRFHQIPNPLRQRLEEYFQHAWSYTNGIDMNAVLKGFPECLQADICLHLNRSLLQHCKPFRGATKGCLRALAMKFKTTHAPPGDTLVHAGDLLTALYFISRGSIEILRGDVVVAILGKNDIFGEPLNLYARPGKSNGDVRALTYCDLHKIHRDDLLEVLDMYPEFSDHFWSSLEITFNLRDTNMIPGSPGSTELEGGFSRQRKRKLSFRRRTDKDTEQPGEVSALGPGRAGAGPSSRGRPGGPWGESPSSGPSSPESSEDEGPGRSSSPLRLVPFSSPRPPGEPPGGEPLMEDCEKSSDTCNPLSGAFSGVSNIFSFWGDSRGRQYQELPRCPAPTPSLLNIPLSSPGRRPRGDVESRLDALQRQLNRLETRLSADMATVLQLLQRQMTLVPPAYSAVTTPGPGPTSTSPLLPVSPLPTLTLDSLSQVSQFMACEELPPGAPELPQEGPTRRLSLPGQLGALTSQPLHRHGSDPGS

First: COc1ccc(/C=C2/C(=O)NC(=O)N(c3ccc(C)c(C)c3)C2=O)cc1CN1C(=O)c2ccccc2C1=O
Second: COc1ccc(CCN(C(=O)/C=C/C(=O)O)C2CC(=O)N(c3ccccc3)C2=O)cc1 (stereo not drawn)
The “hERG current change (%, negative = inhibition) at 1uM” value of the first is lower: -3.04% for the first, 8.45% for the second.

Compared with `CCCC(=O)Nc1c2c(nn1-c1cccc(C)c1C)CS(=O)(=O)C2`, `Cc1cccc(NC(=O)CSCc2nc3c(nnn3Cc3ccc(F)cc3)c(=O)[nH]2)c1C` is higher in “hERG current change (%, negative = inhibition) at 1uM” value: 4.62% for the first, 8.63% for the second.

Going from `COc1ccccc1/C=C1\SC(=O)N(CCC(=O)N2CCCCC2CCO)C1=O` (stereo not drawn) to `COCCCn1c(=O)/c(=C\c2ccccc2OC(F)F)s/c1=C(/C#N)C(=O)N1CCOCC1`, the “hERG current change (%, negative = inhibition) at 1uM” value falls from 14.7% to 9.19%.

First: CCOC(=O)c1c2ccc(OCC(=O)NN)cc2n2ccccc12
Second: CCN(CC(=O)Nc1c(C(=O)OC)[nH]c2ccccc12)c1ccc2c(c1)OCO2
The “hERG current change (%, negative = inhibition) at 1uM” value of the first is higher: 13.3% for the first, 12.1% for the second.

First: CC1CC(C)CN(CCCNC(=O)C2CCN(c3ncnc4c3sc3cccc(F)c34)CC2)C1 (stereo not drawn)
Second: Cc1c(C(=O)NCc2ccccc2CN2CCCC2)oc2ccc(F)cc12
The “hERG current change (%, negative = inhibition) at 1uM” value of the first is higher: -14.9% for the first, -57.4% for the second.

Going from `CC(C)CCNC(=O)c1cc(-c2cccs2)nc2ccccc12` to `CCCCN(C)CCCNC(=O)c1cc(-c2cccs2)nc2ccccc12`, the “hERG current change (%, negative = inhibition) at 1uM” value falls from 2.51% to -80.8%.

Going from `CCCCCCNC(=O)c1cc(-c2ccco2)nc2ccccc12` to `CCN(CC)CCNC(=O)c1cc(-c2ccco2)nc2ccccc12.Cl`, the “hERG current change (%, negative = inhibition) at 1uM” value falls from 7.12% to -55%.

Compared with `CCCCN(C)CCCNC(=O)c1cc(-c2cccnc2)nc2ccccc12`, `CCN(CC)CCNC(=O)c1ccc(NC(=O)c2cc(-c3ccco3)nc3ccccc23)cc1` is higher in “hERG current change (%, negative = inhibition) at 1uM” value: -20.2% for the first, 9.15% for the second.

Compared with `O=C(NC1CCCCC1)N(C1=NCCCCC1)c1ccc(Br)cc1`, `CCOCc1c(C(=O)NC2CCCCCC2)oc2ccccc12` is lower in “hERG current change (%, negative = inhibition) at 1uM” value: 13.1% for the first, -1.11% for the second.

First: Cc1cc(C)n2nc(NCc3cccc(Br)c3)nc2n1
Second: CCn1c(SCC(=O)NCc2ccc3c(c2)OCO3)nnc1-c1c[nH]c2ccccc12
The “hERG current change (%, negative = inhibition) at 1uM” value of the first is lower: -32.1% for the first, 14.9% for the second.

Going from `O=C(Nc1cccc(NC(=O)c2ccccc2Cl)c1)c1ccc(F)cc1` to `COc1ccc(CNCC(O)(c2ccccc2)c2ccc(F)cc2)cc1` (stereo not drawn), the “hERG current change (%, negative = inhibition) at 1uM” value falls from 7.98% to -45.9%.

Compared with `CCOC(=O)c1oc2ccccc2c1CN1CCN(C)CC1.Cl`, `CCOC(=O)c1oc2ccccc2c1CN1CCOCC1.Cl` is higher in “hERG current change (%, negative = inhibition) at 1uM” value: -50.2% for the first, -5.9% for the second.

Compared with `CCOc1ccc2oc(C(=O)NCc3ccccc3CN3CCCC3)c(C)c2c1`, `COc1ccc2oc(C(=O)NCc3ccccc3CN3CCCC3)c(C)c2c1` is lower in “hERG current change (%, negative = inhibition) at 1uM” value: -12.2% for the first, -27.2% for the second.

Compared with `COCc1c(C(=O)NCc2ccccc2CN2CCCC2)oc2ccccc12`, `CCOCc1c(C(=O)NCc2ccccc2CN2CCCC2)oc2ccccc12` is lower in “hERG current change (%, negative = inhibition) at 1uM” value: -34% for the first, -60.1% for the second.

Compared with `CCOC(=O)c1oc2ccccc2c1CN1CCCCC1.Cl`, `O=c1cc(O)c2c(=O)n(C3CCCCC3)c3ccccc3c2o1` is higher in “hERG current change (%, negative = inhibition) at 1uM” value: -9.66% for the first, 10.4% for the second.

Going from `Cc1ccc(NC(=O)CCn2c(=S)oc3ccccc32)cc1` to `O=C(CN1CCN(C(=O)C2COc3ccccc3O2)CC1)Nc1ccc(F)cc1` (stereo not drawn), the “hERG current change (%, negative = inhibition) at 1uM” value falls from 11% to -63.5%.

Compared with `CC(C)(C)C(=O)Nc1c(Cl)cccc1OC(F)(F)F`, `CCC(CC)C(=O)NCCc1ccc(F)cc1` is lower in “hERG current change (%, negative = inhibition) at 1uM” value: 12.4% for the first, 10.2% for the second.

First: CC1CCN(S(=O)(=O)c2ccc3c(c2)n(C)c(=O)n3C)CC1
Second: CC12CCC(=O)N1C(C(=O)Nc1cccc(S(=O)(=O)N3CCCCCC3)c1)CS2 (stereo not drawn)
The “hERG current change (%, negative = inhibition) at 1uM” value of the first is higher: 0.216% for the first, -29.7% for the second.

Going from `C=C(C)CNC(=O)CCc1nnc(C2(c3ccc(Cl)cc3)CCC2)o1` to `CN(CC(=O)NCc1ccccc1)Cc1ccc(Cl)cc1`, the “hERG current change (%, negative = inhibition) at 1uM” value falls from 12.3% to 2.36%.

Going from `CCNC(=S)N1CCN(Cc2ccccc2)CC1.O=C(O)C(=O)O` to `O=C(CN1CCN(Cc2ccccc2)CC1)Nc1nc2ccccc2s1`, the “hERG current change (%, negative = inhibition) at 1uM” value falls from -7.37% to -24.1%.

Going from `O=C(CN1CCN(Cc2ccc3c(c2)OCO3)CC1)Nc1ccc2c(c1)OCO2` to `O=C(CN1CCN(Cc2ccc3c(c2)OCO3)CC1)Nc1ccc(F)cc1`, the “hERG current change (%, negative = inhibition) at 1uM” value falls from -64.3% to -82.6%.

Going from `COc1ccc(NC(=O)CN2CCN(Cc3ccc4c(c3)OCO4)CC2)cc1OC.O=C(O)C(=O)O` to `COc1cc(NC(=O)CN2CCN(Cc3ccc4c(c3)OCO4)CC2)cc(OC)c1.O=C(O)C(=O)O`, the “hERG current change (%, negative = inhibition) at 1uM” value falls from 4.15% to -9.16%.

First: O=C(CN1CCN(c2ccc(F)cc2)CC1)Nc1ccc2c(c1)OCCO2
Second: O=C(CN1CCN(S(=O)(=O)c2ccc(F)cc2)CC1)Nc1ccc2c(c1)OCO2
The “hERG current change (%, negative = inhibition) at 1uM” value of the first is higher: 14.1% for the first, -8% for the second.

First: CCCN1CCN(CC(=O)Nc2nc3ccccc3s2)CC1
Second: O=C(CN1CCN(Cc2ccc(F)cc2)CC1)Nc1nc2ccccc2s1
The “hERG current change (%, negative = inhibition) at 1uM” value of the first is higher: -17.9% for the first, -54% for the second.

First: COC(=O)c1ccsc1NC(=O)CN1CCN(Cc2ccc3c(c2)OCO3)CC1
Second: COC(=O)c1[nH]c2ccccc2c1NC(=O)CN1CCN(Cc2ccc3c(c2)OCO3)CC1
The “hERG current change (%, negative = inhibition) at 1uM” value of the first is higher: -59.7% for the first, -70.3% for the second.

First: COC(=O)c1c(NC(=O)CN2CCN(Cc3ccc4c(c3)OCO4)CC2)sc(C)c1C.O=C(O)C(=O)O
Second: COC(=O)c1[nH]c2ccc(C)cc2c1NC(=O)CCN1CCN(Cc2ccc3c(c2)OCO3)CC1
The “hERG current change (%, negative = inhibition) at 1uM” value of the first is higher: 5.45% for the first, -33% for the second.

Going from `O=C(CN1CCN(CC(=O)Nc2ccc3c(c2)OCO3)CC1)Nc1ccc(F)cc1` to `O=C(CN1CCN(Cc2ccc3c(c2)OCO3)CC1)Nc1ccc(N2CCOCC2)cc1`, the “hERG current change (%, negative = inhibition) at 1uM” value rises from -83.5% to 8.8%.

Going from `NC(=O)CN1CCN(Cc2ccc3c(c2)OCO3)CC1` to `O=C(CN1CCN(Cc2ccc3c(c2)OCO3)CC1)NCC(F)(F)F`, the “hERG current change (%, negative = inhibition) at 1uM” value falls from 22.5% to 11.2%.

Going from `CN(Cc1ccccc1)C(=O)CN1C(=O)NC(C)(c2ccc(Cl)cc2)C1=O` (stereo not drawn) to `CCOc1ccc(CN(C)CC(=O)NCc2ccccc2)cc1`, the “hERG current change (%, negative = inhibition) at 1uM” value falls from 12.8% to -82.3%.

First: COc1ccc(-c2cc(C(=O)N3CCN(c4ccccc4F)CC3)c3ccccc3n2)c(OC)c1
Second: O=C(CCn1c(=O)[nH]c2ccccc2c1=O)N1CCN(c2ccc(Cl)cc2)CC1
The “hERG current change (%, negative = inhibition) at 1uM” value of the first is higher: 4.75% for the first, -4.13% for the second.

Going from `N/C(=N\OC(=O)CC1CCCCC1)c1ccncc1` to `CC12CCC(=O)N1C(C(=O)OCC(=O)Nc1cccc(S(=O)(=O)N3CCCCCC3)c1)CS2` (stereo not drawn), the “hERG current change (%, negative = inhibition) at 1uM” value falls from 12.3% to -51.9%.

First: O=C(c1ccc(F)cc1)N1CCN(C(=O)c2ccc([N+](=O)[O-])cc2)CC1
Second: O=C(C1COc2ccccc2O1)N1CCN(c2ccc(F)cc2)CC1 (stereo not drawn)
The “hERG current change (%, negative = inhibition) at 1uM” value of the first is lower: -13.7% for the first, -9.29% for the second.

Compared with `CCn1nc(C(=O)NNC(=O)c2ccccc2OCc2c(C)noc2C)c2ccccc2c1=O`, `O=c1c2ccccc2c(/C=N/c2nnc(Cc3ccccc3)s2)c(O)n1-c1ccc(Cl)cn1` is higher in “hERG current change (%, negative = inhibition) at 1uM” value: 9.55% for the first, 11.3% for the second.

First: Cc1cc(NS(=O)(=O)c2ccc(NC(=O)COc3ccc(Cl)cc3Cl)cc2)no1
Second: COC(=O)C(C)NS(=O)(=O)c1ccc(NC(C)=O)cc1 (stereo not drawn)
The “hERG current change (%, negative = inhibition) at 1uM” value of the first is lower: -0.394% for the first, 1.66% for the second.

Compared with `CC(=O)O.NCC(c1ccco1)c1c[nH]c2ccccc12` (stereo not drawn), `CCOc1ccc(CN(C)C(C)C(=O)NCc2ccccc2)cc1` (stereo not drawn) is lower in “hERG current change (%, negative = inhibition) at 1uM” value: 12.2% for the first, -21.7% for the second.

Compared with `O=C(CN1CCN(C(=O)C2COc3ccccc3O2)CC1)Nc1ccccc1` (stereo not drawn), `O=C(COC(=O)/C=C/c1ccccc1F)Nc1nnc(-c2ccccc2)o1` is higher in “hERG current change (%, negative = inhibition) at 1uM” value: -22.5% for the first, 7.16% for the second.

Going from `Cc1ccc(S(=O)(=O)NCCOCCNS(=O)(=O)c2ccc(C)cc2)cc1` to `CCOc1ccc(CN(C)C(C)C(=O)NCCc2ccc(F)cc2)cc1` (stereo not drawn), the “hERG current change (%, negative = inhibition) at 1uM” value falls from -2.18% to -57.1%.

First: Cc1ccccc1C(=O)NC1CCN(C(=O)N2CCOCC2)CC1
Second: O=C(CN1CCCC1=O)NCCc1ccccc1
The “hERG current change (%, negative = inhibition) at 1uM” value of the first is higher: 12.6% for the first, 8.88% for the second.

Compared with `CC(C)OC(=O)CSc1nc2c(cc1C#N)CCCCC2`, `CC12CCC(=O)N1C(C(=O)OCC(=O)Nc1cc(S(=O)(=O)N3CCCCC3)ccc1Cl)CS2` (stereo not drawn) is higher in “hERG current change (%, negative = inhibition) at 1uM” value: 10.2% for the first, 11.1% for the second.

Compared with `CN(CCc1ccccn1)Cc1ccc(Cl)cc1`, `CCc1ccc(CN(C)CCc2ccccn2)cc1` is lower in “hERG current change (%, negative = inhibition) at 1uM” value: -24.6% for the first, -34.7% for the second.

Compared with `CSc1ccc(CN(C)CCc2ccccn2)cc1.O=C(O)C(=O)O`, `CCOc1ccc(CN(C)CCc2ccccn2)cc1.O=C(O)C(=O)O` is lower in “hERG current change (%, negative = inhibition) at 1uM” value: -21.3% for the first, -58.8% for the second.

Compared with `CSc1ccc(CN(C)CC(=O)NCc2ccccc2)cc1`, `CN(CCc1ccccn1)Cc1ccc(Cl)c(Cl)c1` is higher in “hERG current change (%, negative = inhibition) at 1uM” value: -11.1% for the first, -0.903% for the second.

Compared with `CN(CCc1ccccn1)Cc1ccc(Cl)cc1Cl`, `CCN(CCn1cccn1)C(=O)c1cc(COc2ccc(F)c(F)c2)on1` is higher in “hERG current change (%, negative = inhibition) at 1uM” value: -54.1% for the first, -27.1% for the second.

`Cc1ccc(C(=O)c2coc3cc([N+](=O)[O-])c(O)c([N+](=O)[O-])c23)cc1` was tested, and the “hERG current change (%, negative = inhibition) at 1uM” value was 7.26%.
